Data published in PubChem BioAssay (NCATS).
Inconclusive results are not listed. Active and inactive are the calls of the source. Calls come from the whole dose curve; as a rule, active = well fitted cell-killing curve with a large enough effect; inconclusive = small, poorly fitted or top-dose-only effect, or effect the other way; inactive = no such curve, though single readings can be large or run the other way.

Assay: Viability qHTS for spleen associated tyrosine kinase inhibitor (SYKi) drug resistant MV4-11 cells (AID 1963824); note: nearly all actives have a fitted effect of over 35% in size
Details: SYKi-resistant MV4-11 viability, CellTiter-Glo, 72 h; series mostly up to 45 µM
How it was run: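 SYK inhibitor-resistant MV4-11 AML cells, 500 per well, added to predispensed compounds and incubated 72 hr at 37 C, 5% CO2. Viability measured by CellTiter-Glo luminescence after 10 min at room temperature.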
Potency is the fitted concentration of half-maximal effect.

Compound	Potency
Cc1cc(C)cc(Oc2ccc(CNC(=O)[C@H](C)N)cc2C)c1	16.6 µM (active)
CC(O)/C=C/C1(O)C2(C)COC1(C)CC(O)C2 (stereo unspecified)	inactive
C=C1[C@H](OC(C)=O)[C@H]2[C@@H](OC(C)=O)[C@](C)(OC(C)=O)C[C@]2(OC(C)=O)C(=O)[C@H](C)/C=C/C(C)(C)C(=O)[C@H](OC(=O)C(C)CC)[C@H]1OC(C)=O (stereo partly specified)	inactive
COc1cc(CNC(=O)CCCC/C=C/C(C)C)ccc1O	18.4 µM (active)
COc1ccc(-c2ccc3c(N4CCOCC4C)nc(N4CCOCC4C)nc3n2)cc1CO (stereo unspecified)	0.103 µM (active)
COc1ccc(C2OCC3C(c4cc(OC)c5c(c4)OCO5)OCC23)cc1OC (stereo unspecified)	8.93 µM (active)
